This is an account of results in PubChem BioAssay (NCATS).

SMILES strings stand for the structures. Results filed as inconclusive are left out. A call without a number means that no potency is given here. Active and inactive are the calls of the source. Calls follow the shape of the dose curve; as a rule, active = well fitted curve in the direction sought with a large enough effect; inconclusive = small, poorly fitted or top-dose-only effect, or another doubt; inactive = no such curve, though single readings can be large; an effect the other way counts as inactive or inconclusive.

One assay in a line: qHTS to identify inhibitors of the type 1 interferon - major histocompatibility complex class I in skeletal muscle: primary screen against the NCATS LOPAC collection (AID 1347405).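 Also: lytic HiBiT luminescence reporting HLA-B protein level.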 Also: potency is read from the fitted curve at half-maximal effect. To be noted: iHSKM muscle cells, IFN-b-induced MHC-I HiBiT luminescence, 24 h; series mostly up to 45.9 µM. Put shortly:
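Immortalized human C25cl48 myoblasts with HiBiT knocked into endogenous HLA-B*08:01 were stimulated with 4.0 ng/ml IFN-beta and given compounds in a 7-point, 1:4.3 titration from 46 uM final; after 24 hrs, lytic HiBiT luminescence was read.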
(qHTS replaces the single test concentration by a dilution series.)
As for `CC[C@@]1(O)C(=O)OCc2c1cc1n(c2=O)Cc2cc3c(CN(C)C)c(O)ccc3nc2-1`, the Potency was 3.55 µM (active).

For `NS(=O)(=O)c1cc2c(cc1Cl)NCNS2(=O)=O`, the Potency result was “inactive”.

`CC(C)(C)C(=O)Oc1ccc(S(=O)(=O)Nc2ccccc2C(=O)NCC(=O)O)cc1`: the Potency result is “inactive”.

Turning to `CN(C)CCCN1c2ccccc2CCc2ccc(Cl)cc21`, the Potency result is “inactive”.

Turning to `Clc1ccc2c(c1)C(N1CCNCC1)=Nc1ccccc1O2`, the Potency result was “inactive”.

As for `NC(CO)C(=O)NNCc1ccc(O)c(O)c1O` (stereo unspecified), the Potency entry was “inactive”.

For `Nc1ccn([C@H]2CC[C@@H](CO)O2)c(=O)n1`, the Potency result was “inactive”.

In the case of `CC12CC3CC(C)(C1)CC(N)(C3)C2`, the Potency entry was “inactive”.

For `NCCS(=O)(=O)O`, the Potency result is “inactive”.

Regarding `CC(C)(Oc1ccc(C2CC2(Cl)Cl)cc1)C(=O)O` (stereo unspecified), the Potency entry is “inactive”.

As to `CN1CCC(=C2c3ccccc3C=Cc3ccccc32)CC1`, the Potency entry is “inactive”.

For the compound `N[C@@H](Cc1c[nH]c2ccc(O)cc12)C(=O)O`, the Potency entry was “inactive”.

As to `NC(=O)NO`, the Potency result was “inactive”.

With `CN(Cc1cnc2nc(N)nc(N)c2n1)c1ccc(C(=O)N[C@@H](CCC(=O)O)C(=O)O)cc1`, the Potency entry is “inactive”.

Turning to `NC12CC3CC(CC(C3)C1)C2`, the Potency entry is “inactive”.

Consider `Cc1cc(C(C)(C)C)c(O)c(C)c1CC1=NCCN1`, for which the Potency entry is “inactive”.

Consider `Cn1ccc2cc3c(cc21)CCN3C(=O)Nc1cccnc1`, for which the Potency result was “inactive”.

For the compound `CC(CCc1ccc(O)cc1)NCCc1ccc(O)c(O)c1` (stereo unspecified), the Potency result was “inactive”.

Regarding `CCC1(C)CC(=O)NC1=O` (stereo unspecified), the Potency entry is “inactive”.

On to `CN1CCC(=C2c3ccccc3CC(=O)c3sccc32)CC1`, for which the Potency entry was “inactive”.

For the compound `NCCCCCC(=O)O`, the Potency entry was “inactive”.

As to `C[C@](N)(Cc1ccc(O)c(O)c1)C(=O)O`, the Potency entry was “inactive”.

As to `CCOC(=O)Nc1ccc(NCc2ccc(F)cc2)nc1N`, the Potency entry is “inactive”.

With `COc1ccccc1OCC(O)CN1CCN(CC(=O)Nc2c(C)cccc2C)CC1` (stereo unspecified), the Potency entry is “inactive”.

In the case of `Cn1cnc2c1c(=O)[nH]c(=O)n2C`, the Potency entry is “inactive”.

For the compound `O=C(c1ccc(OCCN2CCCCC2)cc1)c1c(-c2ccc(O)cc2)sc2cc(O)ccc12`, the Potency result is “inactive”.

In the case of `O=C1c2c(O)ccc(O)c2C(=O)c2c(NCCNCCO)ccc(NCCNCCO)c21`, the Potency is 2.24 µM (active).

Regarding `CN1CCN(C2=Nc3cc(Cl)ccc3Nc3ccccc32)CC1`, the Potency entry was “inactive”.

`Cc1cnc(C(=O)NCCc2ccc(S(=O)(=O)NC(=O)NC3CCCCC3)cc2)cn1`: the Potency result is “inactive”.

Regarding `COc1ccc2[nH]cc(CCNC(C)=O)c2c1`, the Potency entry is “inactive”.

Regarding `O=c1[nH]cc(F)c(=O)[nH]1`, the Potency result is “inactive”.

As for `CN(C)CCC=C1c2ccccc2C=Cc2ccccc21`, the Potency entry was “inactive”.

Another assay can be described thus: qHTS to identify inhibitors of the type 1 interferon - major histocompatibility complex class I in skeletal muscle: primary screen against the NCATS Pharmaceutical Collection (AID 1347407).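 Also: luminescence of HiBiT knocked into endogenous HLA-B as interferon-induced MHC class I level.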 Also: potency is read from the fitted curve at half-maximal effect. To be noted: human skeletal muscle cells, IFN-b-induced MHC-I HiBiT luminescence, 24 h; series mostly up to 45.9 µM. A digest of the protocol: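 A qHTS format is used: 8-point, 1:5 compound series with 46 uM top final concentration, applied alongside 4 ng/ml IFN-beta to HLA-B*08:01-HiBiT knock-in myoblasts. Luminescence is measured after 24 h treatment.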
Consider `CC[C@@]1(O)C(=O)OCc2c1cc1n(c2=O)Cc2cc3c(CN(C)C)c(O)ccc3nc2-1`, for which the Potency is 10.5 µM (active).

On to `NS(=O)(=O)c1cc2c(cc1Cl)NCNS2(=O)=O`, for which the Potency entry is “inactive”.

Turning to `CC(C)(C)C(=O)Oc1ccc(S(=O)(=O)Nc2ccccc2C(=O)NCC(=O)O)cc1`, the Potency entry was “inactive”.

Turning to `CN(C)CCCN1c2ccccc2CCc2ccc(Cl)cc21`, the Potency result is “inactive”.

On to `Clc1ccc2c(c1)C(N1CCNCC1)=Nc1ccccc1O2`, for which the Potency entry is “inactive”.

For `NC(CO)C(=O)NNCc1ccc(O)c(O)c1O` (stereo unspecified), the Potency result was “inactive”.

For the compound `Nc1ccn([C@H]2CC[C@@H](CO)O2)c(=O)n1`, the Potency result was “inactive”.

On to `CC12CC3CC(C)(C1)CC(N)(C3)C2`, for which the Potency entry is “inactive”.

For the compound `NCCS(=O)(=O)O`, the Potency result is “inactive”.

Consider `CC(C)(Oc1ccc(C2CC2(Cl)Cl)cc1)C(=O)O` (stereo unspecified), for which the Potency entry was “inactive”.

For the compound `CN1CCC(=C2c3ccccc3C=Cc3ccccc32)CC1`, the Potency result was “inactive”.

With `N[C@@H](Cc1c[nH]c2ccc(O)cc12)C(=O)O`, the Potency entry is “inactive”.

In the case of `NC(=O)NO`, the Potency result was “inactive”.

For `CN(Cc1cnc2nc(N)nc(N)c2n1)c1ccc(C(=O)N[C@@H](CCC(=O)O)C(=O)O)cc1`, the Potency result was “inactive”.

Regarding `NC12CC3CC(CC(C3)C1)C2`, the Potency entry is “inactive”.

For the compound `Cc1cc(C(C)(C)C)c(O)c(C)c1CC1=NCCN1`, the Potency entry was “inactive”.

On to `Cn1ccc2cc3c(cc21)CCN3C(=O)Nc1cccnc1`, for which the Potency entry is “inactive”.

Consider `CC(CCc1ccc(O)cc1)NCCc1ccc(O)c(O)c1` (stereo unspecified), for which the Potency entry is “inactive”.

On to `CCC1(C)CC(=O)NC1=O` (stereo unspecified), for which the Potency result is “inactive”.

Turning to `CN1CCC(=C2c3ccccc3CC(=O)c3sccc32)CC1`, the Potency result is “inactive”.

For the compound `NCCCCCC(=O)O`, the Potency entry is “inactive”.

For the compound `C[C@](N)(Cc1ccc(O)c(O)c1)C(=O)O`, the Potency result was “inactive”.

In the case of `CCOC(=O)Nc1ccc(NCc2ccc(F)cc2)nc1N`, the Potency entry is “inactive”.

Take `COc1ccccc1OCC(O)CN1CCN(CC(=O)Nc2c(C)cccc2C)CC1` (stereo unspecified): the Potency result is “inactive”.

With `Cn1cnc2c1c(=O)[nH]c(=O)n2C`, the Potency result was “inactive”.

Take `O=C(c1ccc(OCCN2CCCCC2)cc1)c1c(-c2ccc(O)cc2)sc2cc(O)ccc12`: the Potency entry is “inactive”.

Take `O=C1c2c(O)ccc(O)c2C(=O)c2c(NCCNCCO)ccc(NCCNCCO)c21`: the Potency is 11.8 µM (active).

`CN1CCN(C2=Nc3cc(Cl)ccc3Nc3ccccc32)CC1`: the Potency entry is “inactive”.

In the case of `Cc1cnc(C(=O)NCCc2ccc(S(=O)(=O)NC(=O)NC3CCCCC3)cc2)cn1`, the Potency entry is “inactive”.

As to `COc1ccc2[nH]cc(CCNC(C)=O)c2c1`, the Potency result was “inactive”.

Turning to `O=c1[nH]cc(F)c(=O)[nH]1`, the Potency result was “inactive”.

On to `CN(C)CCC=C1c2ccccc2C=Cc2ccccc21`, for which the Potency result is “inactive”.

A further assay in a line: qHTS for inhibitors of adenylyl cyclases using a fission yeast platform: a pilot screen against the NCATS LOPAC library (AID 1347410). Particulars: S. pombe CHP2027, fbp1-GFP fluorescence, 18 h, yeast expressing mammalian AC9 and human GNAS; series mostly up to 57.5 µM. Put shortly:
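Inhibition of GNAS-stimulated AC9 activity in S. pombe was inferred from derepression of a PKA-repressed fbp1-GFP reporter, measured as cytometric fluorescence after 18 h at 30C with compounds at up to 57 µM.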
In the case of `CC[C@@]1(O)C(=O)OCc2c1cc1n(c2=O)Cc2cc3c(CN(C)C)c(O)ccc3nc2-1`, the call was inactive.

Turning to `NS(=O)(=O)c1cc2c(cc1Cl)NCNS2(=O)=O`, the result was inactive.

For `CC(C)(C)C(=O)Oc1ccc(S(=O)(=O)Nc2ccccc2C(=O)NCC(=O)O)cc1`, the call was inactive.

Consider `CN(C)CCCN1c2ccccc2CCc2ccc(Cl)cc21`, for which the call was inactive.

With `Clc1ccc2c(c1)C(N1CCNCC1)=Nc1ccccc1O2`, the compound was called inactive.

`NC(CO)C(=O)NNCc1ccc(O)c(O)c1O` (stereo unspecified): the outcome was inactive.

Take `Nc1ccn([C@H]2CC[C@@H](CO)O2)c(=O)n1`: the call was inactive.

As for `CC12CC3CC(C)(C1)CC(N)(C3)C2`, the compound was classed as inactive.

For the compound `NCCS(=O)(=O)O`, the compound was called inactive.

Take `CC(C)(Oc1ccc(C2CC2(Cl)Cl)cc1)C(=O)O` (stereo unspecified): the result was inactive.

On to `CN1CCC(=C2c3ccccc3C=Cc3ccccc32)CC1`, for which the outcome was inactive.

With `N[C@@H](Cc1c[nH]c2ccc(O)cc12)C(=O)O`, the call was inactive.

`NC(=O)NO`: the compound was classed as inactive.

Regarding `CN(Cc1cnc2nc(N)nc(N)c2n1)c1ccc(C(=O)N[C@@H](CCC(=O)O)C(=O)O)cc1`, the result was inactive.

For `NC12CC3CC(CC(C3)C1)C2`, the compound was called inactive.

As for `Cc1cc(C(C)(C)C)c(O)c(C)c1CC1=NCCN1`, the compound was called inactive.

For the compound `Cn1ccc2cc3c(cc21)CCN3C(=O)Nc1cccnc1`, the outcome was inactive.

For `CC(CCc1ccc(O)cc1)NCCc1ccc(O)c(O)c1` (stereo unspecified), the call was inactive.

For `CCC1(C)CC(=O)NC1=O` (stereo unspecified), the compound was called inactive.

In the case of `CN1CCC(=C2c3ccccc3CC(=O)c3sccc32)CC1`, the compound was classed as inactive.

With `NCCCCCC(=O)O`, the outcome was inactive.

Consider `C[C@](N)(Cc1ccc(O)c(O)c1)C(=O)O`, for which the compound was called inactive.

Regarding `CCOC(=O)Nc1ccc(NCc2ccc(F)cc2)nc1N`, the call was inactive.

Turning to `COc1ccccc1OCC(O)CN1CCN(CC(=O)Nc2c(C)cccc2C)CC1` (stereo unspecified), the outcome was inactive.

On to `Cn1cnc2c1c(=O)[nH]c(=O)n2C`, for which the compound was called inactive.

`O=C(c1ccc(OCCN2CCCCC2)cc1)c1c(-c2ccc(O)cc2)sc2cc(O)ccc12`: the compound was classed as inactive.

As for `O=C1c2c(O)ccc(O)c2C(=O)c2c(NCCNCCO)ccc(NCCNCCO)c21`, the compound was classed as inactive.

With `CN1CCN(C2=Nc3cc(Cl)ccc3Nc3ccccc32)CC1`, the compound was called inactive.

For `Cc1cnc(C(=O)NCCc2ccc(S(=O)(=O)NC(=O)NC3CCCCC3)cc2)cn1`, the compound was classed as inactive.

As to `COc1ccc2[nH]cc(CCNC(C)=O)c2c1`, the result was inactive.

Turning to `O=c1[nH]cc(F)c(=O)[nH]1`, the call was inactive.

Take `CN(C)CCC=C1c2ccccc2C=Cc2ccccc21`: the compound was classed as inactive.
